Of roughly 8,800 targets only a part is listed; those with a hit were picked by preference. About 0.5% of all pairs of compound and target were hits.
Tests used:
Assay in all cases: log2 fold change, soluble protein after heating vs DMSO (PISA); higher = thermal stabilisation; K562 lysate, 10 uM; active = over 0.2 and 3.5 SD of the protein, either way, in both replicates (recomputed)
[1] = compound: C1=CC=C(C=C1)[C@H](COC2=CC3=C(C=C2)NC(=O)N3)NC(=O)C4=CC=CN(C4=O)CC5=CC(=C(C=C5)F)F
Method in brief: (§1)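 A 30 min treatment with 10 μM compound was applied to crude K562 extract at 1 mg/mL protein in PBS pH 7.4 with 1 mM MgCl2. Heating for 3 min spanned 48°C-58°C, after which aliquots were pooled, adjusted to 0.5% NP-40 at 4°C and spun at 21,000xg for 90 min. TMTpro 16plex LC-MS/MS of the supernatant, with channel sums equalised, gave values recorded as log-two fold change in thermal stability against solvent controls, from duplicates.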

[2] = compound: CC1=C(SC2=C1C(=N[C@H](C3=NN=C(N32)C)CC(=O)N)C4=CC=C(C=C4)Cl)C
Method in brief: as §1

[3] = compound: CC1=C2C(=CC=C1)N=C(N(C2=O)C3=CC=CC=C3C)CN4C=NC5=C(N=CN=C54)N
Method in brief: as §1

[4] = compound: Cc1sc2c(c1C)C(c1ccc(Cl)cc1)=N[C@@H](CC(=O)OC(C)(C)C)c1nnc(C)n1-2
Method in brief: as §1

[5] = compound: c1ccc([C@@H]2C[C@H]2NC2CCNCC2)cc1
Method in brief: as §1

UniProt Q9HCS7, sequence (Q9HCS7 whole entry, looked up): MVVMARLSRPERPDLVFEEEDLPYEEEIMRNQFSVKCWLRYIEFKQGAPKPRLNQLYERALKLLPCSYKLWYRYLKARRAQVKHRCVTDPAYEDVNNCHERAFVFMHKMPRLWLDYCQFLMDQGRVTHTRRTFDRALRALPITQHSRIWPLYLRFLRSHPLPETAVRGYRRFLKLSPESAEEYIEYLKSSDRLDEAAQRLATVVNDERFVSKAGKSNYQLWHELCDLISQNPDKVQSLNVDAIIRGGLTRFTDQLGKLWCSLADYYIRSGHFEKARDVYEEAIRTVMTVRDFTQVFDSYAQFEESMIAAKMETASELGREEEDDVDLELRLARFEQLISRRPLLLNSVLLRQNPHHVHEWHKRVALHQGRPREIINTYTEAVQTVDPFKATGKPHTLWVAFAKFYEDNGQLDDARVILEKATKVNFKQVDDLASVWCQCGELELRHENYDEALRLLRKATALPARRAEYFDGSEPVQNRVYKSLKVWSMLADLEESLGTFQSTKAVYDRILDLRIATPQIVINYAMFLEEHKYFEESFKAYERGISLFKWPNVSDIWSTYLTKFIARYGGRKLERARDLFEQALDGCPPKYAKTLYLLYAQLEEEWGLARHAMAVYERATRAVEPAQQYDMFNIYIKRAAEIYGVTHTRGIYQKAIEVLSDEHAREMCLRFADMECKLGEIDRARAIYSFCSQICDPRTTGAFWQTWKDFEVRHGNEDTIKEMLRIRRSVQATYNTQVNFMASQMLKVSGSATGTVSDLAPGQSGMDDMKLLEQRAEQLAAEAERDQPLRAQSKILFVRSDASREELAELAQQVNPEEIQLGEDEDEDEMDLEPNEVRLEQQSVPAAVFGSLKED
UniProt Q15906, sequence (Q15906 whole entry, looked up): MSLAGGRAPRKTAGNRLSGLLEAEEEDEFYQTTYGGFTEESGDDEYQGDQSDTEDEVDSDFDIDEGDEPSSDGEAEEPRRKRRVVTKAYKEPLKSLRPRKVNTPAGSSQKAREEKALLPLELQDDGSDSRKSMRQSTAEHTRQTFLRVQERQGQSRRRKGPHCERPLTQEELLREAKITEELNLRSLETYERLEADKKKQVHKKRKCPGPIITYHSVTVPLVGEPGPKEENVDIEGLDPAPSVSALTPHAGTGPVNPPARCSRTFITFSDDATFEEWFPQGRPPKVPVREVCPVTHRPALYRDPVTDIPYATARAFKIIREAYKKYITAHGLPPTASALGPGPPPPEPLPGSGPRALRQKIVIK
UniProt Q5MNZ9, sequence (Q5MNZ9 whole entry, looked up): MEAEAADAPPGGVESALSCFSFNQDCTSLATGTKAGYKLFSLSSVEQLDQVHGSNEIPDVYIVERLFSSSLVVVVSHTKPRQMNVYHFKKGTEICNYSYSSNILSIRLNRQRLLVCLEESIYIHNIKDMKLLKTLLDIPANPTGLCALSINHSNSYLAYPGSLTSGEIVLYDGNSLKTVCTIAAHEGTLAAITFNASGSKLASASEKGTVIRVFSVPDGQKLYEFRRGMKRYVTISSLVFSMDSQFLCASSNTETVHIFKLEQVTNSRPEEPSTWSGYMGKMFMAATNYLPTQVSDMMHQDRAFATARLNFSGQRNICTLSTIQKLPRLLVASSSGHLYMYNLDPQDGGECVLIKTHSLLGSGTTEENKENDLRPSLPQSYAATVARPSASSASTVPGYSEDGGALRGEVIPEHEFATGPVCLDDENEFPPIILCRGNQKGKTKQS
UniProt Q96TA2, sequence (Q96TA2 whole entry, looked up): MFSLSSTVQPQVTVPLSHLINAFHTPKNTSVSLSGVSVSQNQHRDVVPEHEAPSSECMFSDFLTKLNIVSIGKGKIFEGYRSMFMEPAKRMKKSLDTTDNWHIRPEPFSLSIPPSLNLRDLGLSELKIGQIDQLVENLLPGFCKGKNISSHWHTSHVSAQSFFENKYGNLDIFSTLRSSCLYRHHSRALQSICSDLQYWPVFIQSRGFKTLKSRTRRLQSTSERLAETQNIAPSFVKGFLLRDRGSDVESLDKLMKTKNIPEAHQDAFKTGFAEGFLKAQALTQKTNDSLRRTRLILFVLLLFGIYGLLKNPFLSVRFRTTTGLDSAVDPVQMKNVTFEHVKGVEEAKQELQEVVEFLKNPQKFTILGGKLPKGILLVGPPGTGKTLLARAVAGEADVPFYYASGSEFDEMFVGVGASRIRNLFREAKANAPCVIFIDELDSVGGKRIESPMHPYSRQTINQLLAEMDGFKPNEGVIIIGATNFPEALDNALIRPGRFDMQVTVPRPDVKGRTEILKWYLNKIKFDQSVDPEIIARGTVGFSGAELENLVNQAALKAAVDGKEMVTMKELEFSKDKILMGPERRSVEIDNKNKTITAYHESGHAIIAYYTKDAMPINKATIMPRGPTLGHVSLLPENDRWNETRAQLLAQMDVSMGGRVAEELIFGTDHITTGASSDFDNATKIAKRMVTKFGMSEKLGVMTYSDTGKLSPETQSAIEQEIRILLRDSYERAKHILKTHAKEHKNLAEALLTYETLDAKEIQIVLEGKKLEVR
UniProt Q7Z3J2, sequence (Q7Z3J2 whole entry, looked up): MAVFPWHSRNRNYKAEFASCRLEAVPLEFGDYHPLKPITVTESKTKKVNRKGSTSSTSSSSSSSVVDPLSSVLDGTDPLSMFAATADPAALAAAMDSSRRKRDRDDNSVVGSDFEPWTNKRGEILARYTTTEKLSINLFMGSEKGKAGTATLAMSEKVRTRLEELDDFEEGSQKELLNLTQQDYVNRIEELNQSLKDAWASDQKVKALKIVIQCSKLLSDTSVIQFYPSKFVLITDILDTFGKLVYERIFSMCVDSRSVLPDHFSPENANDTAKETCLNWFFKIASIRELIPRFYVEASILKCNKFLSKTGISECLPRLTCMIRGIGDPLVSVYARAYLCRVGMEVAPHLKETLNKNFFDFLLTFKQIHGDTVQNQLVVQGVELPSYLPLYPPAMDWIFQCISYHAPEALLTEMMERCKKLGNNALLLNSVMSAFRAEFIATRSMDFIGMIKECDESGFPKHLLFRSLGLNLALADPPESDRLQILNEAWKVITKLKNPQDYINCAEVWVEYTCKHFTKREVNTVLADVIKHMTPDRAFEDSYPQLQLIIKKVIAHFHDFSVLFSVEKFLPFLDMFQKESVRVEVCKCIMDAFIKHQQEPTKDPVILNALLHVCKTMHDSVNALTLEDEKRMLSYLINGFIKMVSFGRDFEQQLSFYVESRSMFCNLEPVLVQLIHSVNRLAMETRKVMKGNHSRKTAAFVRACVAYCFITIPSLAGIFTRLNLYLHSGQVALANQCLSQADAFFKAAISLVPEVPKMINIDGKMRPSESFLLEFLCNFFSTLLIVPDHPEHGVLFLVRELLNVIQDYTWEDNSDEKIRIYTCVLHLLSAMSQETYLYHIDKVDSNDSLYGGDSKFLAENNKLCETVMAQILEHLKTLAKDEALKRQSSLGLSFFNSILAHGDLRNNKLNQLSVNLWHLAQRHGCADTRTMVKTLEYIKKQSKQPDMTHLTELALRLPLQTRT
UniProt Q9UKW4, sequence (Q9UKW4 whole entry, looked up): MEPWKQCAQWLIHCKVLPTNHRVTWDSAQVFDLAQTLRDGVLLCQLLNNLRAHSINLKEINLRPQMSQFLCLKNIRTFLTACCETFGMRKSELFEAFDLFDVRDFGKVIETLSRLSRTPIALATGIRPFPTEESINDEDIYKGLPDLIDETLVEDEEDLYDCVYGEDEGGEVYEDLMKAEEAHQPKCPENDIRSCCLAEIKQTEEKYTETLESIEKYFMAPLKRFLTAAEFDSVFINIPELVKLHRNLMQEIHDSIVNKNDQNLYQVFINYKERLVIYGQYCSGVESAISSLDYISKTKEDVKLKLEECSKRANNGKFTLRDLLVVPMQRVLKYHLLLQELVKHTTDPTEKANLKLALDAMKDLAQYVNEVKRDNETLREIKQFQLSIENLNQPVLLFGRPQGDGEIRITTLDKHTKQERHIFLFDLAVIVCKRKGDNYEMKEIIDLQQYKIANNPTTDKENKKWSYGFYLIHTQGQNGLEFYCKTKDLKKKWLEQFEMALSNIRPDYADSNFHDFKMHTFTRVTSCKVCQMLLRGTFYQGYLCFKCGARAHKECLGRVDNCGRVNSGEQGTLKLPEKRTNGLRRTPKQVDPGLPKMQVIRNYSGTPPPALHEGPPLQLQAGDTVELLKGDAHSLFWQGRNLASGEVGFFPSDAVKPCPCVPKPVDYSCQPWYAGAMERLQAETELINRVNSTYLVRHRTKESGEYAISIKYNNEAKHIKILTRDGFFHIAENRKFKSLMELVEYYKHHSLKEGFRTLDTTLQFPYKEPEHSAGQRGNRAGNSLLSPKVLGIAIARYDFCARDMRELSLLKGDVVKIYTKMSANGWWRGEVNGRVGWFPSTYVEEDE
UniProt Q9UN37, sequence (Q9UN37 whole entry, looked up): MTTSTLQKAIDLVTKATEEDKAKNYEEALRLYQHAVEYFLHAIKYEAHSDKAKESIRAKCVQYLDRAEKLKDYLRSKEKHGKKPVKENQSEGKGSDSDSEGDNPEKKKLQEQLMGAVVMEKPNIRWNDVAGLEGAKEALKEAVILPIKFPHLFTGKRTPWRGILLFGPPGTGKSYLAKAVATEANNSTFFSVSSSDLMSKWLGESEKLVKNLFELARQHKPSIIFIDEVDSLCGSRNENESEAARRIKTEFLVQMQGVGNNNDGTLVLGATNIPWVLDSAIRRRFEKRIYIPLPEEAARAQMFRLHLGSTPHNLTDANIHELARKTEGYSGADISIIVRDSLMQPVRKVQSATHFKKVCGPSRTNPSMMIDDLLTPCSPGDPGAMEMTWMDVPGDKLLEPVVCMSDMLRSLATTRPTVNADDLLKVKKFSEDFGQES
UniProt O00488, sequence (O00488 whole entry, looked up): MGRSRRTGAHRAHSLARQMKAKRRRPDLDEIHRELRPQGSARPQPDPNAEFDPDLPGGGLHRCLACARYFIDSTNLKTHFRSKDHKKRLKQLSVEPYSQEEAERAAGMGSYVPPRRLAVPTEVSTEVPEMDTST
UniProt Q96NC0, sequence (Q96NC0 whole entry, looked up): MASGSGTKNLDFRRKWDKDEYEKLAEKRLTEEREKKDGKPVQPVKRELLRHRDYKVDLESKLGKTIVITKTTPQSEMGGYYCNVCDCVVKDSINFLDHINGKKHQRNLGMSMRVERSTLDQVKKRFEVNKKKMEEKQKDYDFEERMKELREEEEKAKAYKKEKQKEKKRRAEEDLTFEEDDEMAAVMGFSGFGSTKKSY

| Target | log2 fold change [1] | log2 fold change [2] | log2 fold change [3] | log2 fold change [4] | log2 fold change [5] |
| --- | --- | --- | --- | --- | --- |
| ZMAT2 (UniProt Q96NC0) | 0.037 (inactive) | -0.01 (inactive) | 0.03 (inactive) | 0.03 (inactive) | 0.013 (inactive) |
| ZNF451 (UniProt Q9Y4E5) | -0.038 (inactive) | 0.03 (inactive) | -0.014 (inactive) | 0.018 (inactive) | 0.009 (inactive) |
| WRNIP1 (UniProt Q96S55) | -0.051 (inactive) | -0.033 (inactive) | 0.024 (inactive) | 0.016 (inactive) | 0.06 (inactive) |
| UTP3 (UniProt Q9NQZ2) | -0.009 (inactive) | -0.035 (inactive) | 0.076 (inactive) | -0.158 (inactive) | 0.018 (inactive) |
| VPS4A (UniProt Q9UN37) | -0.056 (inactive) | 0.034 (inactive) | -0.102 (inactive) | 0.017 (inactive) | 0.074 (inactive) |
| WDR3 (UniProt Q9UNX4) | 0.039 (inactive) | -0.026 (inactive) | 0.006 (inactive) | -0.014 (inactive) | 0.056 (inactive) |
| ZNF593 (UniProt O00488) | -0.038 (inactive) | 0.051 (inactive) | 0.008 (inactive) | 0.127 (inactive) | 0.035 (inactive) |
| ZDHHC18 (UniProt Q9NUE0) | 0.103 (inactive) | 0.115 (inactive) | 0.075 (inactive) | -0.072 (inactive) | 0.043 (inactive) |
| VPS39 (UniProt Q96JC1) | -0.008 (inactive) | -0.002 (inactive) | -0.006 (inactive) | -0.009 (inactive) | 0.3 (inactive) |
| YEATS4 (UniProt O95619) | -0.014 (inactive) | 0.05 (inactive) | -0.029 (inactive) | 0.046 (inactive) | 0.25 (inactive) |
| YES1 (UniProt P07947) | -0.068 (inactive) | -0.099 (inactive) | 0.009 (inactive) | -0.045 (inactive) | 0 (inactive) |
| XAB2 (UniProt Q9HCS7) | -0.009 (inactive) | 0.05 (inactive) | 0 (inactive) | -0.018 (inactive) | 0.035 (inactive) |
| ZNF598 isoform 3 (UniProt Q86UK7) | -0.037 (inactive) | -0.014 (inactive) | 0.006 (inactive) | 0.034 (inactive) | 0.025 (inactive) |
| VPS33A (UniProt Q96AX1) | 0 (inactive) | 0.017 (inactive) | 0.014 (inactive) | -0.013 (inactive) | -0.01 (inactive) |
| YBEY (UniProt P58557) |  |  | 0.046 (inactive) | -0.016 (inactive) |  |
| XPO1 (UniProt O14980) | -0.024 (inactive) | 0.023 (inactive) | 0.012 (inactive) | 0.008 (inactive) | 0.023 (inactive) |
| VAV3 isoform 4 (UniProt Q9UKW4) | 0.089 (inactive) | -0.012 (inactive) | 0.096 (inactive) | 0.001 (inactive) | -0.391 (inactive) |
| VPS72 (UniProt Q15906) |  |  | 0.027 (inactive) | -0.015 (inactive) | -0.035 (inactive) |
| WIPI1 (UniProt Q5MNZ9) | 0.094 (inactive) | 0.023 (inactive) |  | 0.035 (inactive) | -0.031 (inactive) |
| ZDHHC17 (UniProt Q8IUH5) |  |  | 0.057 (inactive) | -0.181 (inactive) | -0.578 (inactive) |
| ZNF609 (UniProt O15014) | 0.009 (inactive) | 0.008 (inactive) | 0.078 (inactive) | -0.047 (inactive) | -0.082 (inactive) |

| Target | log2 fold change [1] | log2 fold change [2] | log2 fold change [3] | log2 fold change [4] | log2 fold change [5] |
| --- | --- | --- | --- | --- | --- |
| YME1L1 (UniProt Q96TA2) | 0.004 (inactive) | -0.021 (inactive) | 0.032 (inactive) | -0.008 (inactive) | 0.002 (inactive) |
| WDR7 (UniProt Q9Y4E6) | 0.055 (inactive) | 0.011 (inactive) | 0.019 (inactive) | 0.029 (inactive) | -0.027 (inactive) |
| ZNF644 (UniProt Q9H582) | 0 (inactive) | 0.003 (inactive) | -0.098 (inactive) | -0.009 (inactive) | 0.01 (inactive) |
| WIPI2 isoform 6 (UniProt Q9Y4P8) | 0.092 (inactive) | 0.088 (inactive) |  |  | -0.073 (inactive) |
| ZNF281 (UniProt Q9Y2X9) |  |  |  | -0.02 (inactive) |  |
| VPS35L (UniProt Q7Z3J2) | 0.013 (inactive) | 0.004 (inactive) | 0.044 (inactive) | -0.032 (inactive) | 0.013 (inactive) |
| WSB1 (UniProt Q9Y6I7) |  |  |  | 0.036 (inactive) | -0.036 (inactive) |
| WAC isoform 5 (UniProt Q9BTA9) |  |  |  | -0.232 (inactive) |  |
| ZKSCAN8 (UniProt Q15776) |  |  | -0.065 (inactive) | -0.026 (inactive) |  |
| WDR41 (UniProt Q9HAD4) | 0.043 (inactive) | 0.013 (inactive) | 0.02 (inactive) | -0.047 (inactive) | -0.012 (inactive) |
| ZYG11A (UniProt Q6WRX3) | -0.075 (inactive) | -0.13 (inactive) |  |  | -0.012 (inactive) |
| USP34 (UniProt Q70CQ2) | -0.002 (inactive) | -0.015 (inactive) | 0 (inactive) | -0.004 (inactive) | 0.073 (inactive) |
| ZBTB40 (UniProt Q9NUA8) |  |  | -0.06 (inactive) | -0.004 (inactive) | -0.432 (active) |
| VASN (UniProt Q6EMK4) |  |  |  | -0.017 (inactive) |  |
| UTRN isoform 2 (UniProt P46939) | 0.026 (inactive) | 0.037 (inactive) |  |  | 0.062 (inactive) |
| WAS (UniProt P42768) | 0.003 (inactive) | -0.006 (inactive) |  | -0.095 (inactive) | 0.053 (inactive) |
| ZSCAN21 (UniProt Q9Y5A6) |  |  |  |  | -0.074 (inactive) |
| ZNF146 (UniProt Q15072) |  |  |  | -0.059 (inactive) |  |
| UNC13A (UniProt Q9UPW8) |  |  |  |  | -0.966 (inactive) |
| VPS13C (UniProt Q709C8) | -0.111 (inactive) | -0.002 (inactive) | 0.061 (inactive) | 0.018 (inactive) | 0.008 (inactive) |

— the supplement of paper PMC10849652
